PubChem BioAssay
Active and inactive are the calls of the source.

How the values were obtained:
[1] = A549 cell viability effects, profiling panel, calcein-AM fluorescence, 48 h, basal (AID 1162); conditions: higher = more signal
[2] = adipocyte viability effects, profiling panel, cell-based, 3T3-L1 adipocytes, calcein-AM fluorescence, 48 h, basal (AID 1163); conditions: 3T3-L1 adipocytes viability, higher = more signal
[3] = HepG2 cell viability effects, profiling panel, calcein-AM fluorescence, 48 h, basal (AID 1164); conditions: higher = more signal
[4] = MM1S cell viability effects, profiling panel, calcein-AM fluorescence, 48 h, basal (AID 1165); conditions: higher = more signal;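 also: viability of MM1S multiple myeloma cells under basal unstimulated conditions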
[5] = basal RPMI8226 viability, no added stimulus, profiling panel, cell-based, calcein-AM fluorescence, 48 h, PK04 Diversity Set (AID 1166); conditions: RPMI8226 myeloma viability, higher = more signal;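 also: cells grown under basal conditions without added stimulus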
[6] = basal HepG2 mitochondrial membrane potential changes, profiling panel, cell-based, JC-1 fluorescence, 24 h, 100 nL compound (AID 1167); conditions: higher = more signal
[7] = basal 3T3-L1 adipocyte mitochondrial potential changes, profiling panel, cell-based, JC-1 fluorescence, 3T3-L1 adipocytes, 24 h, 100 nL compound (AID 1168); conditions: JC-1 mitochondrial fluorescence, higher = more signal, called active from +8 up or from −8 down
[8] = basal RPMI8226 mitochondrial membrane potential changes, profiling panel, cell-based, JC-1 fluorescence, 24 h, 100 nL compound (AID 1169); conditions: RPMI8226 myeloma, JC-1 mitochondrial potential fluorescence, higher = more signal
[9] = basal MM1S mitochondrial membrane potential changes, profiling panel, cell-based, JC-1 fluorescence, 24 h, 100 nL compound (AID 1170); conditions: higher = more signal
[10] = A549 lung cancer cell viability effects, profiling panel, resazurin fluorescence, 24 h, PK04 Diversity Set (AID 1171); conditions: higher = more signal, called active from +8 up or from −8 down
Also: test concentration not given here.

| Compound | z-score [1] | z-score [2] | z-score [3] | z-score [4] | z-score [5] | z-score [6] | z-score [7] | z-score [8] | z-score [9] | z-score [10] |
| --- | --- | --- | --- | --- | --- | --- | --- | --- | --- | --- |
| C=CC[C@]1(C(N)=O)N=C(c2ccc(OCCCO)cc2)O[C@H]1c1ccccc1CN=[N+]=[N-] | 0.919 | 2.24 | -0.509 | -0.562 | -1.37 | 2.69 | -0.436 (inactive) | -0.434 | 0.501 | 0.01 (inactive) |
| Cc1ccc([C@@H]2CC=C(C(=O)O)[C@H](c3ccccc3)N2S(=O)(=O)c2ccc(C)cc2)cc1 | -0.612 | 0.557 | -0.825 | -0.251 | -2.2 | -0.957 | 0.289 (inactive) | -0.373 | 0.511 | -0.997 (inactive) |
| CCCC=C(CCC)[C@@H](NC(=O)c1ccc(C(F)(F)F)cc1)c1ccccc1 | -0.842 | 0.0679 | -1.59 | -2.51 | -2.58 | -2.98 | -0.208 (inactive) | -0.601 | -1.13 | -0.396 (inactive) |
| C=CC(=O)O[C@@H](Cc1ccccc1)[C@H]1C2C=CCCC=C2CN1Cc1cccc(Cl)c1 (stereo not given in full) | 1.07 | 0.392 | 0.216 | -3.14 | -2.84 | 0.687 | 0.0156 (inactive) | -0.233 | 0.453 | 1.11 (inactive) |
| O=C1O[C@H](c2ccccc2)[C@H](c2ccccc2)N2[C@H]1[C@@H](C(=O)NC[C@H](O)c1ccccc1)[C@]1(C(=O)Nc3ccc(C#CC4=CCCCC4)cc31)[C@H]2c1ccc(OCCO)cc1 | 0.0545 | -0.405 | -0.674 | -1.24 | -2.29 | -2.36 | 1.27 (inactive) | -1.34 | -1.52 | -0.527 (inactive) |
| CC(c1ccccc1)C(O)C1C=CC2C(=O)N(C)C(=O)C2N1N(c1ccccc1)c1ccccc1 (stereo not given) | -0.279 | -1.94 | 0.919 | 0.455 | 0.427 | -0.288 | -1.37 (inactive) | -0.17 | -0.939 | -0.346 (inactive) |
| O=C(CS)NCCCCCNC(=O)[C@H]1C[C@H]2C(=O)N[C@@H](Cc3ccccc3)C(=O)N2[C@H]1c1ccc(O)cc1 | -0.142 | 1.62 | -1.02 | -0.193 | 0.575 | 0.248 | 0.765 (inactive) | -0.539 | 0.368 | 0.411 (inactive) |
| NC(=O)NCC#Cc1ccc2c(c1)[C@]1(C(=O)N2)[C@H](C(N)=O)[C@H]2C(=O)O[C@H](c3ccccc3)[C@H](c3ccccc3)N2[C@@H]1c1ccccc1OCCO | -1.23 | 0.634 | -0.945 | -0.211 | -0.186 | -1.01 | -0.287 (inactive) | -1.05 | -0.386 | 0.79 (inactive) |
| CCN1C(C)=C(C(=O)OC)[C@@H](c2ccccc2)N2C(=O)[C@@]3(C(=O)OC)O[C@@]12[C@@H]1C(=O)N(C)C(=O)[C@@H]13 | 0.0516 | 0.59 | -0.616 | -1.51 | 0.68 | 0.684 | 1.15 (inactive) | 0.644 | -0.196 | 0.363 (inactive) |
| Cc1ccc(N2C(=O)c3ccccc3[C@](C)(C(=O)O)[C@@H]2c2ccc(CO)cc2)nc1 | 0.0643 | 0.937 | -0.0479 | -0.231 | 0.614 | 0.521 | 0.23 (inactive) | -0.167 | 0.25 | 0.755 (inactive) |
| CCCNC(=O)[C@@]1(Sc2ccc(C)cc2)CC(=O)N(Cc2ccccc2Cl)[C@@H]1c1ccc(CO)cc1 | 0.648 | 2.79 | -0.597 | 0.189 | 0.154 | 0.00317 | 0.0754 (inactive) | 0.653 | 0.368 | 0.644 (inactive) |
| O=C1C2C=CC(C(O)C(c3ccccc3)c3ccccc3)N(Nc3ccc([N+](=O)[O-])cc3)C2C(=O)N1c1ccccc1 (stereo not given) | -0.727 | -0.97 | 0.585 | -0.224 | -0.986 | 0.581 | -0.735 (inactive) | 0.213 | -1.44 | 0.452 (inactive) |
| CCCCCCc1nc(C2CC2)c(C)c2c1[Si](C(C)C)(C(C)C)OC2 | 0.632 | 2.88 | -0.693 | -0.155 | -0.499 | 0.366 | 1.56 (inactive) | 0.296 | 0.419 | -0.207 (inactive) |
| CO[C@@H]1COC(=O)CC=C[C@H](C)COC(=O)[C@H](Cc2ccccc2)NC(=O)CC=C[C@H]1C | 0.392 | 0.509 | 0.674 | 0.305 | 0.333 | 0.883 | 0.258 (inactive) | -0.146 | -0.597 | -0.145 (inactive) |
| C=CCN1C(=O)[C@]2(O[C@H](CCn3cc(CCO)nn3)[C@@H]([Si](C)(C)c3ccc(OC)cc3)[C@@H]2C)c2cc(NC(=O)c3ccc(OC)cc3)ccc21 | -0.423 | 0.727 | -0.792 | -2.7 | -4.31 | 3.04 | 1.61 (inactive) | -1.09 | 0.122 | -2.65 (inactive) |
| C=C(COC)/C(=C/C[C@@H](OC(=O)c1ccncc1)c1ccc(OCCO)cc1)c1cc(C(=O)OC)ccc1OC | 1.13 | 1.51 | 0.183 | -0.312 | 0.93 | 2.48 | 1.79 (inactive) | 0.116 | 0.487 | 1.6 (inactive) |

| Compound | z-score [1] | z-score [2] | z-score [3] | z-score [4] | z-score [5] | z-score [6] | z-score [7] | z-score [8] | z-score [9] | z-score [10] |
| --- | --- | --- | --- | --- | --- | --- | --- | --- | --- | --- |
| O=C1O[C@@H](c2ccccc2)[C@@H](c2ccccc2)N2[C@@H](c3ccc(O)cc3)[C@]3(C(=O)Nc4ccccc43)[C@@H](C(=O)N3CCN(c4ncccn4)CC3)[C@H]12 | 0.661 | -0.957 | 1.15 | -1.16 | -1.77 | -0.235 | 1.72 (inactive) | -0.455 | -0.618 | -0.133 (inactive) |
| COCCOC(=O)N1C(=O)[C@@]2(c3cc(C#CC4=CCCCC4)ccc31)[C@H](C(=O)NC[C@H](O)c1ccccc1)[C@H]1C(=O)O[C@H](c3ccccc3)[C@H](c3ccccc3)N1[C@@H]2c1ccccc1OCCO | -1.03 | -0.383 | -3.29 | -3.21 | -4.04 | -1.46 | 2.6 (inactive) | -0.804 | -1.67 | -1.43 (inactive) |
| COCCOC(=O)N1C(=O)[C@@]2(c3cc(C#CCCO)ccc31)[C@H](C(=O)N1CCCCCCC1)[C@H]1C(=O)O[C@H](c3ccccc3)[C@H](c3ccccc3)N1[C@@H]2c1ccc(O)cc1 | 1.53 | 0.843 | 1.87 | 0.555 | -0.479 | 0.538 | 2.37 (inactive) | -1.04 | 0.0272 | 0.641 (inactive) |
| COc1ccc(NN2C(C(O)c3cc(OC)c(OC)c(OC)c3)C=CC3C(=O)N(C4CCCCC4)C(=O)C32)cc1 (stereo not given) | -0.753 | -1.42 | 1.17 | 0.651 | -0.177 | 0.861 | -0.569 (inactive) | 0.00692 | -1.78 | 0.239 (inactive) |
| COc1ccc(-c2ccccc2[C@@H]2N[C@H](C(=O)O)CC[C@H]2C)cc1 | 0.212 | 1.63 | -0.428 | 1.09 | -0.372 | 0.924 | 0.366 (inactive) | 0.1 | 0.614 | 0.597 (inactive) |
| CC(C)N1CC=CC23O[C@@H]4/C=C\CCCOC(=O)C4[C@H]2C(=O)N(CCCCCO)[C@@H]3C1=O (stereo not given in full) | 0.196 | 1.24 | 0.791 | 1.64 | 0.0268 | 0.446 | 1.31 (inactive) | -0.197 | 0.599 | 0.929 (inactive) |
| COc1ccc([Si](C)(C)[C@@H]2[C@@H](CCO)O[C@]3(C(=O)N(Cc4ccccc4)c4ccccc43)[C@H]2C)cc1 | -0.617 | 0.725 | -0.495 | -1.22 | -2.05 | 2.34 | 0.358 (inactive) | -0.181 | 0.849 | -1.69 (inactive) |
| COC(=O)C[C@H]1O[C@]2(C(=O)N(Cc3ccccc3)c3ccc(I)cc32)[C@@H](C)[C@@H]1[Si](C)(C)c1ccc(OC)cc1 | -0.344 | 1.02 | 0.638 | -0.077 | -1.22 | 2.66 | -1.07 (inactive) | -0.226 | 0.211 | -0.923 (inactive) |
| C[C@]1(C(=O)NCc2ccccc2)c2ccccc2C(=O)N(Cc2cc(C(F)(F)F)cc(C(F)(F)F)c2)[C@H]1c1ccc(CO)cc1 | 0.0361 | 1.95 | 0.292 | -0.951 | -1.46 | 1.07 | -0.122 (inactive) | -0.155 | -0.177 | 0.805 (inactive) |
| COCCOC(=O)N1C(=O)[C@@]2(c3ccccc31)[C@H](C(=O)N1CCc3cc(OC)c(OC)cc3C1)[C@H]1C(=O)O[C@H](c3ccccc3)[C@H](c3ccccc3)N1[C@@H]2c1ccccc1OCCO | 1.57 | 1.3 | -0.478 | -1.2 | -0.222 | 1.24 | 0.407 (inactive) | -0.181 | -0.238 | 0.725 (inactive) |
| CC(=O)NCCCC[C@@H]1NC(=O)[C@H]2C[C@@H](C(=O)NCCCCCCN(C)C)[C@@H](c3cccc(OCCO)c3)N2C1=O | 0.214 | 0.509 | 0.344 | 0.27 | 0.079 | -0.0861 | -0.308 (inactive) | -0.125 | -0.376 | -0.739 (inactive) |
| CSCC[C@@H]1NC(=O)CC=C[C@@H](C)COC(=O)[C@H](CCSC)NC(=O)CC=C[C@@H](C)COC1=O | 0.364 | 1.7 | 0.0574 | 0.0493 | 0.0542 | 0.79 | 0.647 (inactive) | 0.508 | 0.388 | 0.376 (inactive) |
| CC(C)C[C@@H]1NC(=O)[C@H]2C[C@@H](C(=O)NCCCCCC[N+](C)(C)C)[C@@H](c3ccc(O)cc3)N2C1=O | -0.547 | -0.304 | -1.01 | -0.0171 | 0.0824 | -0.575 | 0.177 (inactive) | -0.342 | -0.958 | 1.09 (inactive) |
| O=C1O[C@H](c2ccccc2)[C@H](c2ccccc2)N2[C@H]1[C@@H](C(=O)Nc1nc3ccccc3s1)[C@]1(C(=O)Nc3ccc(C#CC4=CCCCC4)cc31)[C@H]2c1ccccc1OCCO | -0.639 | 0.313 | -0.557 | -1.63 | -1.07 | -2.86 | -1.06 (inactive) | -0.798 | -1.46 | -0.893 (inactive) |
| C=CCc1cccc([C@@H]2[C@@H](C)CC[C@H]3C(=O)N4[C@H](c5cccc(CC=C)c5)[C@@H](C)CC[C@H]4C(=O)N23)c1 | -0.814 | 1.29 | -0.746 | -3.58 | -3.9 | 2.17 | 0.639 (inactive) | -0.811 | -1.28 | 3.27 (inactive) |
